Screening results from PubChem.
Sampled rows, rich in hits. Any-hit rate of the full collection: about 3%.
pPAFAH inh: inhibitors of human plasma PAF acetylhydrolase (pPAFAH). recombinant pPAFAH, FP-rhodamine probe fluorescence polarization. 1.5% of 330,000 active. inhibition, % at 3.39 µM. Q13093;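 active = inhibition above the mean inhibition across the screen plus 3 SD, cut at about 25% in these data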;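 also: inhibitors block binding of the rhodamine activity-based probe so polarization drops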
PAFAH1B3 FP inh: blocks human PAF acetylhydrolase 1B catalytic subunit 3. Q15102. recombinant PAFAH1B3, FP-rhodamine probe, fluorescence polarization. inhibition, % at 3.39 µM. 0.28% of 340,000 active;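 active = inhibition above the screen-wide average of all tested compounds plus 3 SD, cut at about 25% in these data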
PAFAH1B2 FP inh: blocks human PAF acetylhydrolase 1b catalytic subunit 2. inhibition, % at 3.39 µM. 1.2% of 340,000 active. recombinant PAFAH1B2, FP-rhodamine activity probe, fluorescence polarization;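 active = inhibition above the mean of all tested compounds plus 3 SD, cut at about 24% in these data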
Target sequence (P68402 whole entry, looked up): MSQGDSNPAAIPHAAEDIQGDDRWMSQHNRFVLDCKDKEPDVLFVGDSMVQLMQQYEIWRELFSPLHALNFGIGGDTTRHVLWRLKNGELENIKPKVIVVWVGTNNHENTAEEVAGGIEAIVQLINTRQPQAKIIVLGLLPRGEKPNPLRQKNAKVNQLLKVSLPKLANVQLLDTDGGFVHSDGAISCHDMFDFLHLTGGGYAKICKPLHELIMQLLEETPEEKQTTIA
Fh CTSL1 inh: counter-screen for PFM18AAP inhibitors: inhibitors of F. hepatica cathepsin L1; 0.49% of 300,000 active; AID 1906; inhibition, % at 5.96 µM; recombinant F. hepatica cathepsin L1, Z-Leu-Arg-MCA fluorescence;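 active = inhibition above the mean of all tested compounds plus 3 SD, set per screening campaign, cut at about 17% in these data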
PP5 inh: blocks human protein phosphatase 5 activity; purified PP5c, OMFP substrate fluorescence; 0.18% of 320,000 active; AID 1987; inhibition, % at 6.7 µM;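 active = inhibition above the campaign's mean inhibition across all tested compounds plus 3 SD, cut at about 9.5% in these data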
Target sequence (P53041 whole entry, looked up): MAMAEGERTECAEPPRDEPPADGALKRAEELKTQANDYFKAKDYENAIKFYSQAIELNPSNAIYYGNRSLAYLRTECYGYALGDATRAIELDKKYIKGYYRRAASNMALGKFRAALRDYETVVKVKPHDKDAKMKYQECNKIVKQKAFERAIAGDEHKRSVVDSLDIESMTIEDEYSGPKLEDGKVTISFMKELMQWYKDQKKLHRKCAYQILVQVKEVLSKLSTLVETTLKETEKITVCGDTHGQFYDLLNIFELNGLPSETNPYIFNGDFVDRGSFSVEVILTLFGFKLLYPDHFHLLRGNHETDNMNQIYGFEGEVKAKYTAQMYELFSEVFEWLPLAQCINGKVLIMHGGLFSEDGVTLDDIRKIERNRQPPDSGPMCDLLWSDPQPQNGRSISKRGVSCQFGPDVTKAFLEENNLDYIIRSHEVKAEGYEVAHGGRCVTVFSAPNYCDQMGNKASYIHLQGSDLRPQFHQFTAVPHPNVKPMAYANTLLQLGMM
PAFAH2 inh: PAFAH2 (human) inhibition. Q99487. recombinant PAFAH2, FP-rhodamine activity probe, fluorescence polarization. inhibition, % at 3.39 µM. 0.99% of 340,000 active. AID 492956;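 active = inhibition above the mean over all tested compounds plus 3 SD, cut at about 30% in these data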;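 also: inhibitors block probe labeling of enzyme so polarization drops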
Large screens that a line does not name were inactive.

Cc1ccc(O)c(N=CC2=C(O)c3ccccc3C2=O)c1	pPAFAH inh 30.2
COc1ccc(Nc2ncnc3sc(-c4ccccc4)cc23)cc1OC	pPAFAH inh 32, PAFAH1B3 FP inh 32
COc1ccc(C2=NN(C(N)=S)C(c3ccco3)C2)cc1 (configuration not stated)	Fh CTSL1 inh 62.5
O=C(COC(=O)C1CC1)NCc1ccccc1	none (no result: pPAFAH inh, Fh CTSL1 inh, PP5 inh)
COc1cccc([C@@H]2CC=C(C(=O)O)[C@H](c3ccc(C)cc3)N2S(=O)(=O)c2ccc(C)cc2)c1	PAFAH1B2 FP inh 27.1 (no result: Fh CTSL1 inh, PP5 inh)
CCN1C[C@@H]2[C@@H]3C(=O)N(C)C(=O)[C@@H]3[C@](Cc3ccccc3)(C1=O)N2C(=O)c1ccc(Br)cc1	none (no result: pPAFAH inh, Fh CTSL1 inh, PP5 inh)
CCc1ccc(-c2nnn(CC(=O)N(C3CCCC3)C3CCS(=O)(=O)C3)n2)cc1 (configuration not stated)	none (no result: Fh CTSL1 inh)
COc1cc(N2C(=O)C=CC2=O)c(OC)cc1Cl	none
CC1(c2cc(F)ccc2F)NC(=O)N(CC(=O)Nc2cccc(S(=O)(=O)N3CCCC3)c2)C1=O (configuration not stated)	none (no result: Fh CTSL1 inh)
CC(=O)Nc1ccc(NC(=O)CC2(CC(=O)N3CCOCC3)CCCC2)cc1	none (no result: pPAFAH inh, Fh CTSL1 inh, PP5 inh)
CC1(c2ccc3ccccc3c2)NC(=O)N(CC(=O)Nc2cccc(S(=O)(=O)N3CCOCC3)c2)C1=O (configuration not stated)	pPAFAH inh 33
CCOc1ncccc1C(=O)NCC(c1ccccc1)N(C)C (configuration not stated)	none
COc1ccc(CNC(=O)C23CC4CC(CC(Br)(C4)C2)C3)cc1	PAFAH1B2 FP inh 25.9
O=C(NNC(=O)c1cc2ccccc2cc1O)Nc1ccc(Br)cc1	pPAFAH inh 26
O/N=C/c1ccc2ccccc2c1	PAFAH1B2 FP inh 50.2
C#CCN(C(=O)c1ccc(OC)c(OC2CCN(C(C)C)CC2)c1)C1CCCCC1	none (no result: pPAFAH inh, Fh CTSL1 inh, PP5 inh)
Cn1c(CNS(=O)(=O)c2ccc(Br)cc2)n[nH]c1=S	PAFAH1B2 FP inh 24.4
CC1SC(=S)N(c2ccc(N(C)C)cc2)C1=O (configuration not stated)	pPAFAH inh 29
NC(=O)C(C1=CCCCC1)c1ccccc1 (configuration not stated)	none (no result: pPAFAH inh, Fh CTSL1 inh, PP5 inh)
CCOC(=O)c1nc(C)n(-c2ccc(Cl)cc2)n1	none
COc1cccc(NC(=O)c2ccc3c(c2)OCO3)c1	none
O=C(COC(=O)c1ccccc1NCCO)NNC(=O)c1cccs1	none
CN(C)S(=O)(=O)c1cc(NC(=O)COC(=O)C2COc3ccccc3O2)ccc1Cl (configuration not stated)	none
Cn1c(O)c(C2=c3ccccc3=NC2=O)[nH]c1=S	none
O=C1CSC(c2ccc([N+](=O)[O-])cc2)N1C1CCCCC1 (configuration not stated)	PAFAH1B2 FP inh 27
CCN(C(=O)CN1C(=O)S/C(=C\c2cccc(OC)c2)C1=O)C1CCS(=O)(=O)C1 (configuration not stated)	none
CS(=O)(=O)Nc1ccccc1C(=O)Nc1cc(Cl)cc(Cl)c1	pPAFAH inh 28
O=C1NC(=Nc2cccc(O)c2)S/C1=C\c1cccc([N+](=O)[O-])c1	none
Cc1ccccc1OCCC(=O)OCC(=O)NNC(=O)c1cccs1	pPAFAH inh 24.9 (no result: Fh CTSL1 inh)
Cc1ccc(C)c(N(C)S(=O)(=O)c2ccc3c(c2)oc(=O)n3C)c1	none
CCC(C)[C@H](NC(=O)[C@@H]1Cc2ccccc2CN1)C(=O)Nc1ccc2c(c1)OCO2 (some centres not stated)	none
CN(C)S(=O)(=O)c1ccc(C(=O)N2CC(=O)Nc3ccc(F)cc3C2c2ccc(F)cc2)cc1 (configuration not stated)	none
O=C(CCN1C(=O)C2C3CCC(C3)C2C1=O)Nc1ccc(F)cc1 (configuration not stated)	none (no result: pPAFAH inh, Fh CTSL1 inh, PP5 inh)
N=c1oc2ccc(Br)cc2cc1C(=O)NCc1ccccc1	none
O=C(COC(=O)C1CCC1)Nc1ccc(OC(F)F)cc1	none
CSC(=Nc1ccccc1)C(C#N)c1nc2ccccc2[nH]1 (configuration not stated)	pPAFAH inh 31
CCCCCCn1c(Br)nc2c1c(=O)n(C)c(=O)n2C	Fh CTSL1 inh 35.2
C[C@H]1CN([C@@H](C)CO)C(=O)c2cccc(NC(=O)C3CC3)c2O[C@H]1CN(C)S(=O)(=O)c1ccccc1	none (no result: Fh CTSL1 inh, PP5 inh)
O=C(COC(=O)CCC1CCCC1)Nc1ccc(F)cc1	pPAFAH inh 32 (no result: Fh CTSL1 inh)
CCN(C1CCCCC1)S(=O)(=O)c1ccc(S(=O)(=O)N2CCN(CCC#N)CC2)cc1	PAFAH1B2 FP inh 25.3
Brc1ccc(CSc2nnc3ccccn23)cc1	PAFAH1B2 FP inh 29.7
CCOc1ccc(NC(=O)Nc2cc(C(=O)O)ccc2N2CC3CC(C2)c2cccc(=O)n2C3)cc1 (configuration not stated)	pPAFAH inh 30
Cc1cc(N2CCCC2=O)cc(C)c1S(=O)(=O)NCCOc1ccc(C(C)(C)C)cc1	PAFAH1B2 FP inh 40.1
CSc1ncccc1C(=O)OCC(=O)c1[nH]c(C)c(C(C)=O)c1C	none (no result: Fh CTSL1 inh)
Cc1cc(C(=O)CCl)c(C)n1CCc1ccc(F)cc1	Fh CTSL1 inh 23.5
COc1ccc(CCNC(=O)CNS(=O)(=O)c2ccc(Br)s2)cc1OC	none
O=S(=O)(Nc1cc2nc3ccccc3nc2n1Cc1ccccc1)c1ccc(Cl)cc1	PAFAH1B3 FP inh 63, PAFAH1B2 FP inh 47, PAFAH2 inh 66
COc1cc(C(CC(=O)N2CCCC2)c2c(OC)cc(OC)c3ccc(=O)oc23)cc(OC)c1OC (configuration not stated)	Fh CTSL1 inh 36.9
O/N=C/c1ccccc1Oc1ccc(Cl)cc1	none
O=C(O)C1=C[C@H](c2ccc(C(F)(F)F)cc2)C[C@H](OCc2ccc(CO)cc2)O1	PAFAH1B2 FP inh 40
O=C(O)c1cccc2c1C(=O)c1ccc(-c3ccc(Cl)c(C(F)(F)F)c3)cc1S2(=O)=O	none (no result: Fh CTSL1 inh)
CCOc1cc(-c2nn3cnnc3s2)cc(OCC)c1OCC	pPAFAH inh 28
CCCCCCCCCCCCCC(=O)O	PAFAH1B2 FP inh 35.1 (no result: Fh CTSL1 inh)
O=S(=O)(NCc1ccc(Cl)cc1)c1ccc(Cl)nc1	PAFAH1B2 FP inh 33.7
COc1ccc2oc(C(=O)OCC(=O)NC3CC3)c(C)c2c1	none
CC(OC(=O)CCCN=C1NS(=O)(=O)c2ccccc21)C(=O)Nc1ccccc1[N+](=O)[O-] (configuration not stated)	none
O=C(N/N=C/c1ccc(-c2ccccc2Cl)o1)c1ccccc1	none
CCN(CC)CCNC(=O)c1cc(Nc2ccc(OC)c(OC)c2)nc2ccccc12	none
O=C1OC[C@@H]2CCCN2C(=O)[C@H](CC(=O)N(CCO)Cc2ccccc2)C/C=C\C[C@H]1Cc1ccc(F)cc1	PAFAH1B2 FP inh 33.0 (no result: Fh CTSL1 inh, PP5 inh)
Cc1cc(SCC(=O)c2cccs2)nc2ccccc12	none
CCOC(=O)C1=C(C)NC2=C(C(=O)c3ccccc32)C1c1ccc(O)cc1 (configuration not stated)	pPAFAH inh 32.2
Cc1ccc(C(=O)Nc2ncc(Cc3ccc(F)cc3)s2)o1	PAFAH1B2 FP inh 28.2
